Laboratory results: PubChem BioAssay (EPA / NIEHS)
“And” between values parts separate entries of the source, which are not always exact repeats. Identical values can stand only once. Results filed as inconclusive are left out. Some compounds were tested as several samples or in several runs, with calls that do not always agree. The source made the active and inactive calls. Rule for the calls, unless noted: active = hit-call score of the fitted dose curve at least 0.9, where 1 is the maximum; inactive = score below 0.9.

Assays:
[1] = BSK_3C_VCAM1: BioMAP Diversity Plus: 3C Assay for Vascular cell adhesion molecule 1 (VCAM1) Biomarker Activity (AID 2282999); details: BioMAP 3C HUVEC, VCAM1 ELISA, cytokine-stimulated; actives raise or lower the signal
Summary of the method: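 HUVEC primary cells, 24 h compound exposure; VCAM-1 by ELISA; gain/loss of signal fitted bidirectionally vs DMSO baseline.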

[2] = BSK_4H_Eotaxin3: BioMAP Diversity Plus: 4H Assay for Eotaxin 3 Biomarker Activity (AID 2283000); details: primary human endothelial cells (HUVEC); actives raise or lower the signal
Summary of the method: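 ELISA quantitation of CCL26 (Eotaxin-3) protein from chemically dosed human vascular endothelial cells at 24 h; increases and decreases both scored relative to DMSO-treated baseline.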

[3] = target: human Peroxisome Proliferator-activated Receptor alpha (PPARa), PPARA (gene 5465) (UniProt Q07869); experiment: ATG_PPARa_TRANS: Attagene TRANS-FACTORIAL HepG2 Assay for human Peroxisome Proliferator-activated Receptor alpha (PPARa) (AID 2283001; active = hit-call score of the fitted dose curve at least 0.9, where 1 is the maximum;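 for AC50: potency for gain of reporter signal over DMSO so agonist or activator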)
Sequence of human Peroxisome Proliferator-activated Receptor alpha (PPARa), PPARA (gene 5465) (Q07869 whole entry, looked up, the tested form may be a part): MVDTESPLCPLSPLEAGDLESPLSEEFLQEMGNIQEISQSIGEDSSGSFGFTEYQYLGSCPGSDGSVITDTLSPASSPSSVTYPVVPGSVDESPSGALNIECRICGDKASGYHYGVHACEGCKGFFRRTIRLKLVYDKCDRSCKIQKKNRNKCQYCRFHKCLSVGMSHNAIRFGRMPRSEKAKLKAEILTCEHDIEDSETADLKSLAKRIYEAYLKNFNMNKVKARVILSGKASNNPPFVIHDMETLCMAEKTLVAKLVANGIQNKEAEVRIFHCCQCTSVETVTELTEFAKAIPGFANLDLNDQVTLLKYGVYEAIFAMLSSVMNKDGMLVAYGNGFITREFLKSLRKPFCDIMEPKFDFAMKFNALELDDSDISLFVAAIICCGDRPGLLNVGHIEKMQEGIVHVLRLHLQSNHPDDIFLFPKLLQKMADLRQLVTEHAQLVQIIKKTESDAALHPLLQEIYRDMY
Summary of the method: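 Transient HepG2 transfection, GAL4-UAS reporters, NR-Gal4 chimeras; 24 h compound exposure. Readout: reporter transcripts by RT-PCR, 6-FAM primer extension, HpaI digest, capillary electrophoresis. Positive direction vs DMSO baseline.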

[4] = target: human Peroxisome Proliferator-activated Receptor delta (PPARd), PPARD (gene 5467) (UniProt Q03181); experiment: ATG_PPARd_TRANS: Attagene TRANS-FACTORIAL HepG2 Assay for human Peroxisome Proliferator-activated Receptor delta (PPARd) (AID 2283002; active = hit-call score of the fitted dose curve at least 0.9, where 1 is the maximum)
Summary of the method: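 Read-out: reporter mRNA induction, quantified by fluorescent RT-PCR products resolved by capillary electrophoresis. Human HepG2 liver cells carried transiently transfected Gal4-UAS reporter constructs with chimeric NR-Gal4 fusions. Cells were dosed for 24 h; DMSO served as baseline.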

[5] = read-out: Intercellular Adhesion Molecule 1 (ICAM1), ICAM1 (gene 3383); experiment: BSK_3C_ICAM1: BioMAP Diversity Plus: 3C Assay for Intercellular Adhesion Molecule 1 (ICAM1) Biomarker Activity (AID 2283003); details: primary human endothelial cells (HUVEC); actives raise or lower the signal
Summary of the method: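 Using DMSO as baseline, bidirectional curve fitting was applied to ICAM-1 ELISA signals from HUVEC in the 3C system, measured 24 h after compound addition.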

[6] = target: human Retinoic Acid Receptor beta (RARb), RARB (gene 5915) (UniProt P10826); experiment: ATG_RARb_TRANS: Attagene TRANS-FACTORIAL HepG2 Assay for human Retinoic Acid Receptor beta (AID 2283004; active = hit-call score of the fitted dose curve at least 0.9, where 1 is the maximum)
Sequence of human Retinoic Acid Receptor beta (RARb), RARB (gene 5915) (P10826 whole entry, looked up, the tested form may be a part): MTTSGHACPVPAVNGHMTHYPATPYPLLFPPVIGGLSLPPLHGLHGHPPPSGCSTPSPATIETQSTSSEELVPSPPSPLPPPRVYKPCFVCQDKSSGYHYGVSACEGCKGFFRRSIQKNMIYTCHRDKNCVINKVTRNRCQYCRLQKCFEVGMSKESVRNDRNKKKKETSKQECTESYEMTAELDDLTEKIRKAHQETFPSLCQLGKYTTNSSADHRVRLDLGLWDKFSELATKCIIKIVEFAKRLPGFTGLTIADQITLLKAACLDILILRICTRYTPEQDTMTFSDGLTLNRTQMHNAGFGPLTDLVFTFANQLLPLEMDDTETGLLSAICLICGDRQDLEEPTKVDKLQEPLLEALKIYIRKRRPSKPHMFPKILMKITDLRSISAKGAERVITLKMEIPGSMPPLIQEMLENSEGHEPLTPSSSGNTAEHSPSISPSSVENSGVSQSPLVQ
Summary of the method: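 Fluorescent capillary-electrophoresis detection of GAL4-UAS reporter mRNA defines the endpoint, with induction over DMSO-treated wells scored as activity. Transiently transfected human hepatoma HepG2 cells expressing exogenous NR–Gal4 proteins are exposed to test chemicals for 24 h.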

[7] = target: Retinoic acid receptor alpha (Homo sapiens) (UniProt P10276); experiment: ATG_RARa_TRANS: Attagene TRANS-FACTORIAL HepG2 Assay for human Retinoic Acid Receptor alpha (RARa) (AID 2283005; active = hit-call score of the fitted dose curve at least 0.9, where 1 is the maximum)
Sequence of Retinoic acid receptor alpha (Homo sapiens) (P10276 whole entry, looked up, the tested form may be a part): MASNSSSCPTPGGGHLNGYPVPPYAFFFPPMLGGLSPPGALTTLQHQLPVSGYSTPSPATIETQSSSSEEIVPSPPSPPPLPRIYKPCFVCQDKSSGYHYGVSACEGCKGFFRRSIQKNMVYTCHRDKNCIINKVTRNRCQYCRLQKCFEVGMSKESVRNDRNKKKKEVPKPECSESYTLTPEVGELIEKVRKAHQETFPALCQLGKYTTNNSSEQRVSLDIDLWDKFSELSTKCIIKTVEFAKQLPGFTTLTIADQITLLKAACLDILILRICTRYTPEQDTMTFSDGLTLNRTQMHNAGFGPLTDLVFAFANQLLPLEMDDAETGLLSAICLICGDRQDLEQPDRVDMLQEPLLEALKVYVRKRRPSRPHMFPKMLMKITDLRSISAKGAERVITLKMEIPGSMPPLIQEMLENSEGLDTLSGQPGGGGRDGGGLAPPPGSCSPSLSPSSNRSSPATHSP
Summary of the method: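 HepG2 transiently transfected with multiplex GAL4-UAS reporter units including a human RARa–GAL4 chimera; 24 h compound exposure. Reporter mRNA quantified by RT-PCR, 6-FAM labeling and capillary electrophoresis; gain of signal versus DMSO.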

[8] = BSK_3C_Proliferation: Cell Proliferation Assessment in the BioMAP Diversity Plus: 3C Assay (AID 2283006); details: primary human endothelial cells (HUVEC);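 for AC50: potency may reflect either rise or fall in cell number versus DMSO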
Summary of the method: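 Measured here: sulforhodamine B (0.1%) staining of TCA-fixed sub-confluent umbilical vein endothelial cultures 48 h post-dosing, absorbance 560 nm. DMSO served as negative control and baseline; both signal gain and loss were modelled.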

[9] = target: Peroxisome proliferator-activated receptor gamma (Homo sapiens) (UniProt P37231); experiment: ATG_PPARg_TRANS: Attagene TRANS-FACTORIAL HepG2 Assay for human Peroxisome Proliferator-activated Receptor-gamma (PPARg) (AID 2283007; active = hit-call score of the fitted dose curve at least 0.9, where 1 is the maximum)
Sequence of Peroxisome proliferator-activated receptor gamma (Homo sapiens) (P37231 whole entry, looked up, the tested form may be a part): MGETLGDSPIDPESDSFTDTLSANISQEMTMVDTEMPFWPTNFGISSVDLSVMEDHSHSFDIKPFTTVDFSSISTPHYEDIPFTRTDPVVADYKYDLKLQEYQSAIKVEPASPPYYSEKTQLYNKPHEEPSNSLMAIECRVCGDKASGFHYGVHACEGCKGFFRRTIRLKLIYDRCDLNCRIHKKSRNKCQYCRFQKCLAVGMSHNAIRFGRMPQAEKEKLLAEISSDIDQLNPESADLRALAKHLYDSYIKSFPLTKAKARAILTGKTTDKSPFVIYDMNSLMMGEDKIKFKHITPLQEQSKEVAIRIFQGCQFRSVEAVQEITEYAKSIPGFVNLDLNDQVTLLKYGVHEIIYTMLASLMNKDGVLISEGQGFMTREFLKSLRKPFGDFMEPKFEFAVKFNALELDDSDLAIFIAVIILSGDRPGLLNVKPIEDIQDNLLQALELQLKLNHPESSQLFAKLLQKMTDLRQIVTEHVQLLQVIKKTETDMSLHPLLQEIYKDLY
Summary of the method: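 Endpoint reflects upward reporter mRNA change versus DMSO controls. Setup: transiently transfected HepG2, GAL4-UAS reporters driven by chimeric NR-Gal4, 24 h incubation, RT-PCR with capillary electrophoresis read-out.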

[10] = target: Nuclear receptor subfamily 1 group I member 2 (Homo sapiens) (UniProt O75469); experiment: ATG_PXR_TRANS: Attagene TRANS-FACTORIAL HepG2 Assay for human Pregnane X Receptor (PXR) (AID 2283008; active = hit-call score of the fitted dose curve at least 0.9, where 1 is the maximum)
Sequence of Nuclear receptor subfamily 1 group I member 2 (Homo sapiens) (O75469 whole entry, looked up, the tested form may be a part): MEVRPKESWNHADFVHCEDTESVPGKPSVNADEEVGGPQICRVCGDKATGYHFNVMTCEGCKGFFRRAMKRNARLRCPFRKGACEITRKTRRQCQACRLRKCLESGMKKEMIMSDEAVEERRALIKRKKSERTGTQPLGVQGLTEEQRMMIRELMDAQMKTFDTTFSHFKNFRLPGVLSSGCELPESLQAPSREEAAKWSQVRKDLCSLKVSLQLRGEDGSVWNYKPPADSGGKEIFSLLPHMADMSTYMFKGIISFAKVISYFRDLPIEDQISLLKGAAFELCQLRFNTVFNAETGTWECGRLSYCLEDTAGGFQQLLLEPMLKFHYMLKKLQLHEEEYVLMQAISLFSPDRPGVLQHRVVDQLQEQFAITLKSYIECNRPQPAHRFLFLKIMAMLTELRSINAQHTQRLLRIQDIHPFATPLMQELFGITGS
Summary of the method: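 Multiplexed TRANS reporter panel in HepG2; this component tracks PXR-Gal4-driven reporter mRNA after 24 h dosing, measured by RT-PCR with capillary electrophoresis fluorescence, fitted against DMSO.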

[11] = target: human Retinoic Acid Receptor gamma (RARg), RARG (gene 5916) (UniProt P13631); experiment: ATG_RARg_TRANS: Attagene TRANS-FACTORIAL HepG2 Assay for human Retinoic Acid Receptor gamma (RARg) (AID 2283009; active = hit-call score of the fitted dose curve at least 0.9, where 1 is the maximum)
Sequence of human Retinoic Acid Receptor gamma (RARg), RARG (gene 5916) (P13631 whole entry, looked up, the tested form may be a part): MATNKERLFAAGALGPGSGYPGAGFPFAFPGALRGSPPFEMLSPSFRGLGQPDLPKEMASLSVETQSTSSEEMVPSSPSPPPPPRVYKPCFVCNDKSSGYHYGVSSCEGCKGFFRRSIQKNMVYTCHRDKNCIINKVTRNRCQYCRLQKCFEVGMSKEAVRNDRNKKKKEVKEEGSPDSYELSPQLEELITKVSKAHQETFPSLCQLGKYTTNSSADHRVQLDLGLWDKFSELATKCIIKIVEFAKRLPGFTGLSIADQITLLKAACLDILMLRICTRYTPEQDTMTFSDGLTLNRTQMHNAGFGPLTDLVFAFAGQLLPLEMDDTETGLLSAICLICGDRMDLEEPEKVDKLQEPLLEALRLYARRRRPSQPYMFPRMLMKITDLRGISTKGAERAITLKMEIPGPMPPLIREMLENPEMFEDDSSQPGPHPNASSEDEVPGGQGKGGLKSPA
Summary of the method: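 Gain-of-signal relative to DMSO is reported from fluorescent capillary electrophoresis of RT-PCR reporter products. These came from HepG2 cells expressing transfected RARg-GAL4 chimeras with UAS reporters, harvested 24 h after dosing.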

[12] = target: Retinoic acid receptor RXR-alpha (Homo sapiens) (UniProt P19793); experiment: ATG_RXRa_TRANS: Attagene TRANS-FACTORIAL HepG2 Assay for human Retinoid X Receptor alpha (RXRa) (AID 2283012; active = hit-call score of the fitted dose curve at least 0.9, where 1 is the maximum)
Sequence of Retinoic acid receptor RXR-alpha (Homo sapiens) (P19793 whole entry, looked up, the tested form may be a part): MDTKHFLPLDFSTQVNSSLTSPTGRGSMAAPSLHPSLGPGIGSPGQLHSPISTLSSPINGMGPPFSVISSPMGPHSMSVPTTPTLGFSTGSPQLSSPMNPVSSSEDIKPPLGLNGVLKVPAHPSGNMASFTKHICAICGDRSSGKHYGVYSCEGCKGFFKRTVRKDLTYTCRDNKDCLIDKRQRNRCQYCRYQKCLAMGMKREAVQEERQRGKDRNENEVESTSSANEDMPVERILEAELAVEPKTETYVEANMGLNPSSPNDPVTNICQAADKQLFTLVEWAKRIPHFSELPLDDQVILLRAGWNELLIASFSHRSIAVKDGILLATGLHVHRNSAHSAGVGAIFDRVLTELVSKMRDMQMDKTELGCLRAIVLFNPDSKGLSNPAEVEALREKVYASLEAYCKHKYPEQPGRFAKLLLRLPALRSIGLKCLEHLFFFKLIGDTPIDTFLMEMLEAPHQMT
Summary of the method: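 Chimeric NR-GAL4 trans-activation in HepG2, 24 h treatment; reporter transcripts quantified by fluorescence on capillary electrophoresis, analysed for upward change from DMSO.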

[13] = target: human Retinoid X Receptor beta (RXRb), RXRB (gene 6257) (UniProt P28702); experiment: ATG_RXRb_TRANS: Attagene TRANS-FACTORIAL HepG2 Assay for human Retinoid X Receptor beta (RXRb) (AID 2283013; active = hit-call score of the fitted dose curve at least 0.9, where 1 is the maximum)
Sequence of human Retinoid X Receptor beta (RXRb), RXRB (gene 6257) (P28702 whole entry, looked up, the tested form may be a part): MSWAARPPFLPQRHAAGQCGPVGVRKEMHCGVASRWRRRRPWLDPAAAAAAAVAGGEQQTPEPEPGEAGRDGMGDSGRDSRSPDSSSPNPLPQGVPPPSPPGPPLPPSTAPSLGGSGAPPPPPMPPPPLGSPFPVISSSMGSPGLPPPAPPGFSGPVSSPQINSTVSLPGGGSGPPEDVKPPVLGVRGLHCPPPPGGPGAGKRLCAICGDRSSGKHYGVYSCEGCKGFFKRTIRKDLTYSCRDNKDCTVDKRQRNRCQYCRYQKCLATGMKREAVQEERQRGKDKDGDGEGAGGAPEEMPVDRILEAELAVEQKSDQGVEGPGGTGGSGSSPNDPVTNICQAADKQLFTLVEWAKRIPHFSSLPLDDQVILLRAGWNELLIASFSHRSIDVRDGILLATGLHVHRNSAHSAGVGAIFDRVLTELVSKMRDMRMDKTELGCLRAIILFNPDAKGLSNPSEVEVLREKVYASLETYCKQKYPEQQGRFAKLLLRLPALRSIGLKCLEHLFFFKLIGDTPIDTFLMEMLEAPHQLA
Summary of the method: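 After a 24 h incubation with test chemical, transfected HepG2 cells carrying NR-Gal4 fusions and GAL4-UAS reporter transcription units yield RNA whose reporter cDNA is FAM-labelled, HpaI-cut and sized by capillary electrophoresis; increases over DMSO are scored.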

[14] = read-out: E-selectin (Homo sapiens) (UniProt P16581); experiment: BSK_3C_Eselectin: BioMAP Diversity Plus: 3C Assay for Eselectin Biomarker Activity (AID 2283015); details: primary human endothelial cells (HUVEC); actives raise or lower the signal
Summary of the method: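 Endpoint derived by bidirectional fitting against DMSO vehicle; signal is ELISA-detected E-selectin from primary HUVEC at 24 h post-dosing, with parallel SRB staining (0.1% SRB, 560 nm) flagging cytotoxicity.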

[15] = read-out: Interleukin-1 alpha (IL1a), IL1A (gene 3552); experiment: BSK_BE3C_IL1a: BioMAP Diversity Plus: BE3C Assay for Interleukin-1 alpha (IL1a) Biomarker Activity (AID 2283016); details: primary human bronchial epithelial cells; actives raise or lower the signal
Summary of the method: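 Measured in human lung primary bronchial epithelial cells: IL-1a by ELISA at 24 h after dosing, with bidirectional fitting against DMSO.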

[16] = read-out: Monocyte Chemoattractant Protein-1 (MCP1), CCL2 (gene 6347); experiment: BSK_3C_MCP1: BioMAP Diversity Plus: 3C Assay for Monocyte Chemoattractant Protein-1 (MCP1) Biomarker Activity (AID 2283017); details: primary human endothelial cells (HUVEC); actives raise or lower the signal
Summary of the method: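 Using human vascular primary endothelium, researchers measured MCP-1 by ELISA 24 h after treatment, with DMSO serving as negative control for bidirectional fitting.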

[17] = read-out: Monocyte Chemoattractant Protein-1 (MCP1), CCL2 (gene 6347); experiment: BSK_4H_MCP1: BioMAP Diversity Plus: 4H Assay for Monocyte Chemoattractant Protein-1 (MCP1) Biomarker Activity (AID 2283018); details: primary human endothelial cells (HUVEC); actives raise or lower the signal
Summary of the method: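 Primary human umbilical vein endothelium is exposed to chemical for 24 h before MCP-1 is assayed by ELISA. Concentration-response fitted bidirectionally relative to DMSO.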

[18] = read-out: Human Leukocyte Antigen - DR isotype (HLADR), HLA-DRA (gene 3122); experiment: BSK_3C_HLADR: BioMAP Diversity Plus: 3C Assay for Human Leukocyte Antigen - DR isotype (HLADR) Biomarker Activity (AID 2283019); details: primary human endothelial cells (HUVEC); actives raise or lower the signal
Summary of the method: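 Compound added to primary HUVEC cultures, 24 h incubation, then HLA-DR determined by ELISA; endpoint derived by bidirectional fitting relative to DMSO negative control.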

[19] = read-out: Interleukin-8 (IL8), CXCL8 (gene 3576); experiment: BSK_3C_IL8: BioMAP Diversity Plus: 3C Assay for Interleukin-8 (IL8) Biomarker Activity (AID 2283020); details: primary human endothelial cells (HUVEC); actives raise or lower the signal
Summary of the method: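 Using DMSO-treated wells as the baseline, bidirectional curve fitting was applied to ELISA-measured IL-8 from human umbilical vein endothelial cultures sampled 24 h after compound addition.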

[20] = target: human RAR-related Orphan Receptor gamma (RORg), RORC (gene 6097) (UniProt P51449); experiment: ATG_RORg_TRANS: Attagene TRANS-FACTORIAL HepG2 Assay for human RAR-related Orphan Receptor gamma (RORg) (AID 2283011; active = hit-call score of the fitted dose curve at least 0.9, where 1 is the maximum)
Sequence of human RAR-related Orphan Receptor gamma (RORg), RORC (gene 6097) (P51449 whole entry, looked up, the tested form may be a part): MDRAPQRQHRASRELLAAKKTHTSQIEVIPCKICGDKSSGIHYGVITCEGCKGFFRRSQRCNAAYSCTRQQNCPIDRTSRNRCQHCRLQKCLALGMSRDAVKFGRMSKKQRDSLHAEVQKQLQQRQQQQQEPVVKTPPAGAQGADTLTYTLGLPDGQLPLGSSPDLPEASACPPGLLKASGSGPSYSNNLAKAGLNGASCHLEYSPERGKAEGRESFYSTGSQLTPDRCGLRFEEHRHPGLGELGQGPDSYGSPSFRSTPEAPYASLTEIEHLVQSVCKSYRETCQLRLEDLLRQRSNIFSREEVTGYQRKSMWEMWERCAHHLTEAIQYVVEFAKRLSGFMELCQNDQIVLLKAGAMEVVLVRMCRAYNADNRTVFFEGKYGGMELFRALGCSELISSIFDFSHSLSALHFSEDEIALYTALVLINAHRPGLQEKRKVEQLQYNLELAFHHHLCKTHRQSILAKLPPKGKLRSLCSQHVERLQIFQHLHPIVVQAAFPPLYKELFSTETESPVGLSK
Summary of the method: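 Chimeric RORg-Gal4 transactivation in transfected HepG2; 24 h exposure; RT-PCR/capillary electrophoresis readout of reporter mRNA, DMSO baseline.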

Measured: AC50

Sequence of E-selectin (Homo sapiens) (P16581 whole entry, looked up): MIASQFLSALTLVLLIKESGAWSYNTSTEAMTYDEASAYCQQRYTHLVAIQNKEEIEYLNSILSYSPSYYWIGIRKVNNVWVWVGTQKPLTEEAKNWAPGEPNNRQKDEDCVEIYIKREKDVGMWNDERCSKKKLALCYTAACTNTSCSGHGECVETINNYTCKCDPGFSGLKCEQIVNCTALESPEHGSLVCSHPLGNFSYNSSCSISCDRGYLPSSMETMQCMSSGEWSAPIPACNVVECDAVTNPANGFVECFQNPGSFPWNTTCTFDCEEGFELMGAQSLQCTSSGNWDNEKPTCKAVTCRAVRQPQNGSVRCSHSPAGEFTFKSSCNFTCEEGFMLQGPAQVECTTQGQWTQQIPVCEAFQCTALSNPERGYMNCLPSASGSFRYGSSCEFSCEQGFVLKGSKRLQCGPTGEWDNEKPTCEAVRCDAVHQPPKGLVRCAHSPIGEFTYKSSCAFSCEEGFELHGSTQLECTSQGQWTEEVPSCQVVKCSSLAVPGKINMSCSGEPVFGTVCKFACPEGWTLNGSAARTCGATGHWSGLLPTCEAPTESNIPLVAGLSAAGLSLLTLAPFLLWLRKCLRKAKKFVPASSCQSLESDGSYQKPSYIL

CC1(c2ccc(Oc3ccccc3)cc2)OC(=O)N(Nc2ccccc2)C1=O (stereo unspecified)
active: [1] 33 µM | [2] 16.5 µM | [8] 14 µM | [14] 30.9 µM | [16] 33.3 µM | [17] 16.3 µM | [18] 24 µM | [19] 24 µM
not listed: [20]
inactive: all other assays above

O=C(O)C(F)(F)C(F)(F)C(F)(F)C(F)(F)C(F)(F)C(F)(F)C(F)(F)F
inactive: [1] | [2] | [4] | [5] | [8] | [10] | [20] | [12] | [13] | [14] | [16] | [17] | [18] | [19]
active: [3] 22.8 µM [middle of 4 runs] | [13] 57 µM and 37.4 µM and 56.2 µM | [19] 30 µM and 16 µM and 22.5 µM

Oc1cc(Cl)ccc1Oc1ccc(Cl)cc1Cl
inactive: [3] | [4] | [9] | [10] | [20] | [12]
active: [1] 28.1 µM [middle of 4 runs] | [2] 17.1 µM [middle of 4 runs] | [3] 17.5 µM and 17.4 µM | [5] 33.6 µM [middle of 4 runs] | [8] 11 µM [middle of 4 runs] | [9] 11.1 µM [middle of 6 runs] | [12] 18 µM | [13] 7.45 µM [middle of 7 runs] | [14] 14.4 µM and 13.7 µM and 24.9 µM | [16] 32.9 µM [middle of 4 runs] | [17] 11.6 µM [middle of 4 runs] | [18] 13.9 µM [middle of 4 runs] | [19] 27.3 µM [middle of 4 runs]

CCc1ccc(C(=O)NN(C(=O)c2cc(C)cc(C)c2)C(C)(C)C)cc1
active: [16] 4.84 µM
not listed: [3] | [4] | [15]
inactive: all other assays above

[2H]C1([2H])[n+]2ccccc2-c2cccc[n+]2C1([2H])[2H]
active: [8] 31.7 µM
not listed: [3] | [4] | [6] | [7] | [10] | [11] | [12] | [15]
inactive: all other assays above

O=[N+]([O-])/N=C1\NCCN1Cc1ccc(Cl)nc1
active: [10] 90.7 µM
not listed: [3] | [4] | [15] | [20]
inactive: all other assays above

OCCOc1ccccc1
not listed: [4] | [6]
inactive: all other assays above

CC1(C)C(C=C(Cl)Cl)C1C(=O)OC(C#N)c1ccc(F)c(Oc2ccccc2)c1 (stereo unspecified)
active: [8] 10.2 µM | [9] 20.9 µM | [10] 21.6 µM | [17] 7.95 µM
not listed: [3] | [4] | [11] | [15]
inactive: all other assays above

CCOC1Oc2ccc(OS(C)(=O)=O)cc2C1(C)C (stereo unspecified)
active: [10] 29.6 µM | [16] 24.8 µM | [18] 23 µM
not listed: [3] | [15]
inactive: all other assays above

O=[N+]([O-])c1c(Cl)c(Cl)c(Cl)c(Cl)c1Cl
active: [1] 21.4 µM | [8] 30.1 µM | [9] 16.4 µM | [18] 36.9 µM
not listed: [3]
inactive: all other assays above

CCC(C)(C)C(=O)OC1=C(c2ccc(Cl)cc2Cl)C(=O)OC12CCCCC2
inactive: [3] | [6] | [9] | [11] | [20] | [12]
active: [1] 24.7 µM | [2] 32.3 µM | [5] 32.6 µM | [8] 29.2 µM | [14] 19.9 µM | [16] 29.4 µM | [17] 15.1 µM | [18] 11 µM | [19] 30.9 µM
